Common to all, as to experiment: NCI-60 one-dose screen, 48 h (100 = growth as untreated, 0 = no growth, -100 = all killed)
Settings in all cases: 10 µM unless noted

Assay [1] concerns NCI-H23 lung.
For assay [2], the system named is NCI-H226 lung.
Assay [3] relates to NCI-H322M lung.
Assay [4] concerns HOP-62 NSCLC.
For assay [5], the system named is NCI-H460 lung.
Assay [6] relates to HOP-92 NSCLC.
Assay [7] relates to NCI-H522 lung.
Assay [8] relates to A549/ATCC NSCLC.
In assay [9] the test system is 786-0 renal.
The test system of assay [10] is DU-145 prostate.
Assay [11] deals with K-562 leukemia.
Assay [12] deals with MALME-3M melanoma.
The subject of assay [13] is MDA-MB-231 breast.
The test system of assay [14] is RXF 393 renal.
For assay [15], the system named is SF-268 CNS.
Assay [16] deals with SF-295 CNS.
Assay [17] deals with SF-539 CNS.
For assay [18], the system named is UACC-257 melanoma.
Assay [19] relates to M14 melanoma.

About 83,000 compounds went through this panel and 20% of them were active in at least one assay; those are over-represented in the sample as a whole.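 Each cell line was grown in a 96-well plate and treated with one concentration of compound for 48 hours. Values below 10 were considered active.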 Values without a mark were called inactive. Activity calls are given as the source filed them.

On to `CS(=O)(=O)c1ccc(-c2[nH]c3ccc(F)cc3c2/C=N/O)cc1`, for which the growth in [1] was 94.3%; in assay [2], 92.8%; in assay [3] it was 90.1%; in assay [4], 80.7%; in [5], 105%; in assay [6], 87.6%. Also, the growth in assay [7] is 82%; in assay [8], 82%; in assay [9] it was 95.8%; in assay [10], 97.2%; in [11], 89.4%; in assay [12], 105%. The growth in assay [13] was 89.2%; in [14], 104%; in assay [15] it was 93%; in assay [16] it was 100%; in [17], 88.8%; in [18], 86.7%. For the same compound, the growth in assay [19] was 96.6%.

In the case of `Cc1cc(C(c2ccccc2)c2ccccc2)ccc1NS(=O)(=O)c1ccccc1`, the growth in [1] is 86.2%; in assay [2] it was 102%; in assay [3], 119%; in [4], 110%; in assay [5] it was 93.2%; in assay [6], 95.8%. Besides, the growth in assay [7] was 83.7%; in assay [8] it was 87.9%; in [9] it was 102%; in [10], 102%; in [11] it was 65.1%; in assay [12], 130%. Also, the growth was 88.5% in assay [13]; 102% in assay [14]; 85.9% in [15]; 109% in assay [16]; 98.4% in assay [17]; 118% in [18]. In addition, in assay [19], the growth is 108%.

`Cc1[nH]c(-c2nc3ccccc3[nH]2)c(C)c1C(=O)NNc1ccc(Cl)cc1`: the growth in assay [1] is 91%; in [2], 84.1%; in assay [3], 89.6%; in assay [4], 98.7%; in assay [5], 103%; in assay [6] it was 90.6%. The growth in assay [7] is 80.9%; in assay [8], 93.1%; in assay [9], 94.7%; in [10], 105%; in [11], 94.1%; in [12], 94.5%. The growth in [13] is 79.2%; in assay [14] it was 103%; in assay [15], 95.3%; in assay [16], 109%; in [17], 95.7%; in [18], 91%. Moreover, the growth in assay [19] was 102%.

`C=C1c2c(C)nn(-c3ccc(N)cc3)c2N(C)C23CC1C1(C)c4c(C)nn(-c5ccc(N)cc5)c4N(C)C(C)(CC12)C3` (configuration not stated): the growth is 93.6% in [1]; 71.2% in assay [2]; 92.1% in [3]; 88.3% in [4]; 57.2% in [5]; 90.2% in [6]. The growth was 62.3% in assay [7]; 50.1% in assay [8]; 81.1% in assay [9]; 81.4% in assay [10]; 42.9% in assay [11]; 102% in assay [12]. The growth in [13] is 89.2%; in assay [14], 71.7%; in assay [15], 76.5%; in [16] it was 52.5%; in assay [17], 100%; in assay [18] it was 72.5%. Also, the growth in [19] was 61.6%.

As for `CCOC(=O)c1c(C)[nH]c(C(=O)CCC(=O)OC)c1C`, the growth is 98.3% in assay [1]; 95.8% in [2]; 98.5% in assay [3]; 98.7% in [4]; 110% in assay [5]; 84.6% in assay [6]. For the same compound, the growth in [7] was 72.5%; in assay [8] it was 93.3%; in [9], 92.9%; in assay [10], 100%; in assay [11], 102%; in assay [12], 98.7%. In addition, the growth in [13] was 115%; in [14], 112%; in [15], 98.3%; in assay [16], 91.8%; in [17], 100%; in assay [18], 112%. The growth in assay [19] is 97.5%.

`O=C(Nc1ccccn1)[C@H](O)[C@@H](O)C(=O)N1CCOCC1`: the growth in assay [1] was 106%; in assay [2], 95.3%; in assay [3], 115%; in assay [4], 104%; in assay [5], 105%; in [6], 106%. In addition, the growth in [7] was 102%; in [8], 99.6%; in [9] it was 107%; in assay [10] it was 106%; in assay [11], 115%; in assay [12], 114%. Also, the growth in [13] is 100%; in [14], 119%; in [15] it was 106%; in assay [16] it was 109%; in assay [17], 107%; in assay [18], 101%. In addition, the growth in assay [19] is 103%.

For the compound `CC(C)n1nc(C#Cc2cccc(NC(=O)c3cccc(C(F)(F)F)c3)c2)c2c(N)ncnc21`, the growth was -3.4% (active) in assay [1]; -0.0561% (active) in assay [2]; -18.3% (active) in assay [3]; -37.9% (active) in assay [4]; 5.91% (active) in assay [5]; -33.7% (active) in [6]. Besides, the growth in assay [7] is -18.6% (active); in [8], -14.4% (active); in assay [9], -20.9% (active); in assay [10] it was -22.9% (active); in [11], -22.6% (active); in assay [12] it was -39% (active). The growth is -81.9% (active) in [13]; -76.8% (active) in assay [14]; 3.1% (active) in assay [15]; -14.9% (active) in assay [16]; -73.9% (active) in [17]; -18.2% (active) in assay [18]. Further, the growth in [19] was -44% (active).

With `CCn1nc(C#Cc2c(C)ccc3c(Nc4ccc(Cl)cc4)nccc23)c2c(N)ncnc21`, the growth in assay [1] is 18.4%; in assay [2] it was 14.8%; in assay [3], 29.2%; in assay [4] it was -0.0802% (active); in [5] it was 10.6%; in assay [6], 13.6%. Besides, the growth was -15.4% (active) in assay [7]; 16.8% in assay [8]; 14.1% in [9]; 34.9% in [10]; 12.8% in assay [11]; -40.6% (active) in assay [12]. Moreover, the growth in assay [13] was 8.63% (active); in assay [14] it was -4.58% (active); in [15] it was 17.5%; in assay [16], 4.88% (active); in assay [17] it was -31.6% (active); in assay [18], -9.69% (active). In assay [19], the growth is 5.1% (active).
